Several values for one entry are separate records, joined by “and”; a condition that tells them apart may be missing. Identical values can stand only once. Inconclusive results are not listed. Where a call stands in place of a potency, no number is given. Activity calls are given as the source filed them. Calls come from the whole dose curve; as a rule, active = well fitted cell-killing curve with a large enough effect; inconclusive = small, poorly fitted or top-dose-only effect, or effect the other way; inactive = no such curve, though single readings can be large or run the other way.
Legend:
[1] = Quantitative High-Throughput drug screen in 47 multiple myeloma cell lines against the NCATS MIPE library collection: PCM6_Riken cell viability assay (AID 1919870); note: nearly all actives have a fitted effect of over 30% in size
Summary of the method: (§1)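 Inhibition of viability over 48 h was scored by ATP content (CellTiter-Glo) in 500-cell wells. Zero and full viability were defined by media-only and DMSO-only wells.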

[2] = Quantitative High-Throughput drug screen in 47 multiple myeloma cell lines against the NCATS MIPE library collection: RPMI8226_ATCC cell viability assay (AID 1919871); note: nearly all actives have a fitted effect of over 30% in size
Summary of the method: as §1

[3] = Quantitative High-Throughput drug screen in 47 multiple myeloma cell lines against the NCATS MIPE library collection: OPM2_DSMZ cell viability assay (AID 1919872); note: nearly all actives have a fitted effect of over 30% in size
Summary of the method: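 Approved and investigational drugs from MIPE 4.0 were added by pin tool to 500 cells per well. After 48 hours at 37C, ATP-based CellTiter-Glo luminescence indicated remaining viability.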

[4] = Quantitative High-Throughput drug screen in 47 multiple myeloma cell lines against the NCATS MIPE library collection: KMS11_JCRBsus cell viability assay (AID 1919873); note: nearly all actives have a fitted effect of over 50% in size
Summary of the method: as §1

[5] = Quantitative High-Throughput drug screen in 47 multiple myeloma cell lines against the NCATS MIPE library collection: KMS28BM_JCRB cell viability assay (AID 1919874); note: nearly all actives have a fitted effect of over 35% in size
Summary of the method: as §1
Potency is the fitted concentration of half-maximal effect.

Row | Compound | Potency [1] | Potency [2] | Potency [3] | Potency [4] | Potency [5]
1 | CS(=O)(=O)c1cccc(CNc2nc(Nc3ccc4c(c3)CCC(=O)N4)ncc2C(F)(F)F)c1 | 7.43 µM (active) | 18.7 µM (active) | 20.9 µM (active) | 8.33 µM (active) | 16.6 µM (active)
2 | O=C(NOC[C@H](O)CO)c1ccc(F)c(F)c1Nc1ccc(I)cc1F | inactive | 0.0296 µM (active) | – | inactive | inactive
3 | CC(=O)Oc1ccccc1C(=O)O | 5.26 µM (active) | inactive | inactive | 10.5 µM (active) | 9.35 µM (active)
4 | CC1(C)Cc2c(-c3ccccc3)c(-c3ccc(Cl)cc3)c(CC(=O)O)n2C1 | 20.9 µM (active) | – | 23.5 µM (active) | 18.7 µM (active) | –
5 | Cc1ccccc1C(C(=O)NC1CCCC1)N(C(=O)Cn1cnc2ccccc21)c1cccc(F)c1 (centres undefined) | inactive | 3.72 µM (active) | – | – | inactive
6 | OC(CCN1CCCCC1)(c1ccccc1)C1CC2C=CC1C2 (centres undefined) | inactive | – | inactive | – | inactive
7 | COc1ccc(-c2ccc3c(N4CCOC[C@H]4C)nc(N4CCOC[C@H]4C)nc3n2)cc1CO | 0.0166 µM (active) | – | 0.0209 µM (active) | – | 0.0083 µM (active)
8 | NC(=O)c1ccc(-c2nc(-c3ccc4c(c3)OCCO4)c(-c3ccccn3)[nH]2)cc1 | 13.2 µM (active) | – | 14.8 µM (active) | inactive | inactive
9 | CCn1c(-c2nonc2N)nc2c(C#CC(C)(C)O)ncc(OC[C@H]3CCCNC3)c21 | 14.8 µM (active) | – | – | 2.96 µM (active) | –
10 | O=C1CCc2cc(OCCCCc3nnnn3C3CCCCC3)ccc2N1 | inactive | – | inactive | inactive | –
11 | Cc1n[nH]c(C)c1Cc1sc2c(c1C(=O)N1C[C@H](O)CO1)c(=O)n(C)c(=O)n2CC(C)C | inactive | – | inactive | 0.0526 µM (active) | inactive
12 | CCCS(=O)(=O)Nc1ccc(F)c(C(=O)c2c[nH]c3ncc(Cl)cc23)c1F | 11.8 µM (active) | – | inactive | 26.4 µM (active) | –
13 | O=C(Nc1nc2ccccc2n1CCN1CCOCC1)c1cccc([N+](=O)[O-])c1 | 1.87 µM (active) | – | inactive | inactive | inactive
14 | Clc1cccc(Cl)c1NC1=NCCN1 | inactive | – | inactive | – | inactive
15 | Cn1cc(-c2ccc3nnc(C(F)(F)c4ccc5ncccc5c4)n3n2)cn1 | inactive | – | inactive | inactive | inactive
16 | Cc1ccc(NC(=O)c2cccc(C(C)(C)C#N)c2)cc1Nc1ccc2ncn(C)c(=O)c2c1 | inactive | – | 16.6 µM (active) | 11.8 µM (active) | –
17 | Cc1ccc(-n2nc(C(C)(C)C)cc2NC(=O)Nc2ccc(OCCN3CCOCC3)c3ccccc23)cc1 | 23.5 µM (active) | – | inactive | – | inactive
18 | COc1ccc(CCN2CCN(CCCc3ccccc3)CC2)cc1OC | inactive | inactive | – | – | 2.09 µM (active)
19 | COCC(=O)NCC=Cc1ccc2ncnc(Nc3ccc(Oc4ccc(C)nc4)c(C)c3)c2c1 | 20.9 µM (active) | 16.6 µM (active) | – | 18.7 µM (active) | 29.6 µM (active)

Row | Compound | Potency [1] | Potency [2] | Potency [3] | Potency [4] | Potency [5]
20 | CC(=O)NC(C)c1ccc(Oc2ccc(OC(C)C)cc2)cc1 (centres undefined) | 16.6 µM (active) | – | 8.33 µM (active) | – | –
21 | Clc1ccc(Nc2nnc(Cc3ccncc3)c3ccccc23)cc1 | 14.8 µM (active) | – | inactive | – | –
22 | O=C(Nc1cccnc1)N1CCC(Cc2cccc(Oc3ccc(C(F)(F)F)cn3)c2)CC1 | 14.8 µM (active) | – | inactive | – | 8.33 µM (active)
23 | O=C(O)[C@@H](c1ccc(OCc2ccc3ccccc3n2)cc1)C1CCCC1 | inactive | – | inactive | – | –
24 | CN1CCN(CCCN2c3ccccc3Sc3ccc(C(F)(F)F)cc32)CC1 | 1.48 µM (active) | – | inactive | inactive | inactive
25 | COCCNCCCn1c(C(=O)CF)c(-c2ccc(C)cc2)c2c(N)ncnc21 | 10.5 µM (active) | – | inactive | – | –
26 | C[C@@H]1CN(Cc2ccc(F)cc2)[C@@H](C)CN1C(=O)c1cc2c(C(=O)C(=O)N(C)C)cn(C)c2cc1Cl | 18.7 µM (active) | – | inactive | – | –
27 | Cc1cccc(-c2[nH]c(C(C)(C)C)nc2-c2ccc3nccnc3c2)n1 | 7.43 µM (active) | – | inactive | – | –
28 | COc1nc(-c2ccc3c(c2)OCO3)n(-c2ccc(NC(=O)CSc3ccccc3)cc2)n1 | inactive | – | inactive | inactive | –
29 | CC(C[N+](C)(C)C)OC(N)=O (centres undefined) | inactive | inactive | – | – | inactive
30 | COc1ccccc1[C@H](c1cccc2ccccc12)[C@@](C)(C#N)C(=O)N1CCC(c2cccc(C(F)(F)F)c2)CC1 | 5.9 µM (active) | – | 8.33 µM (active) | 1.05 µM (active) | –
31 | O=C(O)COCCN1CCN(C(c2ccccc2)c2ccc(Cl)cc2)CC1 (centres undefined) | inactive | – | inactive | inactive | inactive
32 | CN(C)c1ccc(C2Nc3ccc4ccccc4c3C3=C2C(=O)CC(C)(C)C3)cc1Br (centres undefined) | inactive | – | inactive | – | inactive
33 | Cc1oncc1C(=O)Nc1ccc(C(F)(F)F)cc1 | inactive | – | inactive | – | –
34 | CS(=O)(=O)Oc1ccc2c(NC(N)=O)c(C(=O)c3ccc(Cl)cc3Cl)oc2c1 | 20.9 µM (active) | – | inactive | 5.26 µM (active) | –
35 | O=C1CCC(N2C(=O)c3ccccc3C2=O)C(=O)N1 (centres undefined) | inactive | – | inactive | – | inactive
36 | CCc1ccc(CCOc2ccc(CC3SC(=O)NC3=O)cc2)nc1 (centres undefined) | 18.7 µM (active) | – | inactive | inactive | inactive
37 | Oc1cccc(-c2nc(N3CCOCC3)c3oc4ncccc4c3n2)c1 | 0.54 µM (active) | – | 0.136 µM (active) | – | –
38 | Nc1nccc(-c2ccc3noc(-c4ccc(Cl)cc4)c3c2)n1 | – | inactive | inactive | inactive | –

Row | Compound | Potency [1] | Potency [2] | Potency [3] | Potency [4] | Potency [5]
39 | Cc1cnc(NC(=O)C2=C(O)c3ccccc3S(=O)(=O)N2C)s1 | – | inactive | inactive | inactive | –
40 | CO[C@@H]1[C@H](N(C)C(=O)c2ccccc2)C[C@H]2O[C@]1(C)n1c3ccccc3c3c4c(c5c6ccccc6n2c5c31)C(=O)NC4 | – | 7.43 µM (active) | 3.72 µM (active) | 1.87 µM (active) | 2.96 µM (active)
41 | CCC(C)n1ncn(-c2ccc(N3CCN(c4ccc(OC[C@H]5CO[C@](Cn6cncn6)(c6ccc(Cl)cc6Cl)O5)cc4)CC3)cc2)c1=O (some centres undefined) | – | 3.32 µM (active) | 4.69 µM (active) | 1.32 µM (active) | –
42 | CCCCCCCc1ccc(CCc2cccc(O)c2C(=O)O)cc1 | – | 16.6 µM (active) | inactive | inactive | –
43 | CCOc1cc(C(=O)Nc2ccc(Cl)c(-c3nc4ccccc4[nH]3)c2)cc(OCC)c1OCC | – | 18.7 µM (active) | – | – | –
44 | CCOc1ccc(Cc2cc([C@@H]3O[C@H](CO)[C@@H](O)[C@H](O)[C@@H]3O)ccc2Cl)cc1 | – | inactive | inactive | inactive | –
45 | CN(C)C(=O)c1ccc(S(=O)(=O)c2ccc(NC(=O)[C@@](C)(O)C(F)(F)F)c(Cl)c2)cc1 | – | inactive | inactive | – | –
46 | CCCC(CCC)C(=O)O | – | inactive | inactive | inactive | –
47 | CCCc1nc2c(C)cc(-c3nc4ccccc4n3C)cc2n1Cc1ccc(-c2ccccc2C(=O)O)cc1 | – | inactive | inactive | inactive | inactive
48 | CCCn1c(=O)c2[nH]c(C34CC5CC3C[C@@H](C5)C4)nc2n(CCC)c1=O | – | 8.33 µM (active) | inactive | inactive | inactive
49 | COc1cc2c(cc1OC)CN(CCc1ccc(NC(=O)c3cccc4c(=O)c5cccc(OC)c5[nH]c34)cc1)CC2 | – | inactive | inactive | inactive | inactive
50 | CC(C=CC1=C(C)CCCC1(C)C)=CC=CC(C)=CC(=O)O | 14.8 µM (active) and 18.7 µM (active) | – | – | – | inactive
51 | COc1ccc(COc2cc3oc(=O)c4cc(C(C)O)ccc4c3cc2OC)cc1 (centres undefined) | – | 20.9 µM (active) | – | – | –
52 | CCCS(=O)(=O)Nc1ccc(F)c(C(=O)c2c[nH]c3ncc(-c4ccc(Cl)cc4)cc23)c1F | 5.26 µM (active) | – | – | 8.33 µM (active) | –
53 | COc1ccccc1-c1cccc(-c2c(O)c3cc(C#N)c(Cl)cc3[nH]c2=O)c1 | – | inactive | inactive | – | –
54 | COc1ccc(C2=N[C@H](c3ccc(Cl)cc3)[C@H](c3ccc(Cl)cc3)N2C(=O)N2CCNC(=O)C2)c(OC(C)C)c1 | – | 20.9 µM (active) | inactive | 16.6 µM (active) | –
55 | CS(=O)(=O)c1ccc(C(=O)Nc2ccc(Cl)c(-c3ccccn3)c2)c(Cl)c1 | – | inactive | inactive | inactive | inactive
56 | N#CC[C@H](C1CCCC1)n1cc(-c2ncnc3[nH]ccc23)cn1 | – | inactive | inactive | 20.9 µM (active) | –

From PubChem BioAssay (NCATS)
